Data from PubChem BioAssay AID1745847 (National Center for Advancing Translational Sciences (NCATS), 2022).
Among all 2,100 compounds or so, about 670 (32%) were called active. Not shown: some 50% with an inconclusive outcome. Calls come from the whole dose curve; as a rule, active = well fitted inhibition curve with a large enough effect; inconclusive = small, poorly fitted or top-dose-only effect; inactive = no such curve, though single readings can be large or run the other way. The list shows a part of the results.

Experiment: CMV-Luciferase Counterscreen for Inhibitors of ATXN expression; note: nearly all actives have a fitted effect of over 55% in size
Details: HEK-293 CMV-luciferase reporter, luminescence, 24 h; series mostly up to 57.5 µM
Source text: PI: Daniel Scoles Ph.D. University of Utah School of Medicine, Salt Lake City, Utah MLPCN Grant: NS073009 Spinocerebellar ataxia type 2 (SCA2) is a multisystem neurodegenerative disease caused by a dominantly acting mutation leading to expansion of a polyQ domain in the ataxin-2 protein (ATXN2). SCA2 patients develop progressive ataxia and later lose function in other neuronal systems. Prominent parkinsonian signs develop in some patients. Like many neurodegenerative disorders, no symptomatic or disease-modifying treatments are known. The primary objective of the proposed research is to identify compounds inhibiting ATXN2 expression and to test them for efficacy in SCA2 mouse models. We have developed a cell-based assay paired with an in vivo mouse model using identical luciferase expression constructs. This approach takes advantage of an ATXN2-luciferase transgene, with the luciferase gene flanked by the upstream and downstream portions of the ATXN2 gene. Here we describe a 5-7 dose quantitative high thoroughput screen (qHTS) for compounds lowering ATXN2 expression. We screened the NIH Molecular Libraries Small Molecule Repository (MLSMR) and NCGC's mechanistically annotated (MIPE) and drug repurposing (NPC) collections of compounds for lowering expression of an ATXN2-luciferase reporter in HEK-293 cells. The assay is a multiplexed cell viability assay to ensure target reduction in the absence of cytotoxicity. Secondary qHTS assays included a CMV-luciferase reporter expressed in HEK-293 cells as well as a biochemical assay using recombinant luciferase to detect inhibitors of the reporter enzyme. Compounds that inhibit ATXN2 expression but is not cytotoxic were selected for confirmatory and secondary screens.
PROTOCOL TABLE (as described by Inglese J, Shamu CE and Guy RK. 2007) SEQUENCE No. (e.g., 1, 2, 3, etc.); PARAMETER (e.g., Cells, Incubation, Reagent, etc.); VALUE; DESCRIPTION. 1; Cells; 4 uL; white, solid bottom, 1536-well Greiner assay plate. 2; Incubation; 2 hr; 37 degree C in 5% humidified CO2. 3; Compounds; 23 nL; Kalypsis pintool (Wako USA) equipped with a 1536-well pin head. 4; Incubation; 24 hr; 37 degree C in 5% humidfified CO2. 5; Reagent; 1 uL; Gly-Phe-7-Amino-4-trifluoromethylcoumarin. 6; Incubation; 30 min; 37 degree C in 5% humidfified CO2. 7; Detection; Fluorescence; Viewlux plate reader (PerkinElmer). 8; Reagent; 3 uL; SteadyGlo luciferase solution (Promega). 9; Incubation; 5 min; room temperature. 10; Detection; Luminescence; ViewLux plate reader (PerkinElmer). NOTES (numbers refer to Sequence numbers above) 1. HEK-293 cells expressing CMV-luciferase reporter (designated as SC cells) were suspended in phenol-red free DMEM and dispensed in assay plates using a Multidrop Combi dispenser (Thermo Fisher Scientific). 2. Assay plates were incubated. Evaporation was prevented by covering assay plates with metal lids containing holes to allow gas diffusion. 3. Compounds were added in a dose response manner with the final concentrations of 57, 11.4, 2.28, 0.46, 0.091, 0.018, 0.0037 uM. Vehicle-only plates, with DMSO being pin-transferred to columns 5-48, were inserted uniformly at the beginning and the end of each library to monitor and record any shifts in assay performance. 5. 125 uM Gly-Phe-7-Amino-4-trifluoromethylcoumarin (MP Biomedicals) working concentration was used at a final concentration of 25 uM. 7. To assess cell viability; the assay plates were read using the ViewLux high-throughput CCD imager (PerkinElmer), wherein single end-point fluorescence measurement was acquired (excitation 405/10; emission 540/25 nm). 8. Detection reagent SteadyGlo Luciferase (Promega) was added to the assay plate. 10. Luminescence is then measured on the ViewLux imager equipped with a clear emission filter using a 2 sec exposure. […]
% is set by controls: 0 for no effect and ±100 for the full control effect; potency is the fitted concentration of half-maximal effect.

| SMILES | Potency | activity change, negative = inhibition |
| --- | --- | --- |
| CCC(C)N1C(=O)/C(=C\c2cnc(N(C)C)nc2)C(=O)NC1=S (configuration not stated) | inactive |  |
| C[C@]12CC[C@H](O)C[C@H]1CC[C@@H]1[C@@H]2CC[C@]2(C)[C@@H](C3=CC(=O)OC3)CC[C@]12O | inactive |  |
| O=c1[nH]c2ccccc2n1C1CCN(C(CCc2ccccc2)c2nnnn2C2CCCC2)CC1 (configuration not stated) | 14.1 µM (active) |  |
| COc1cc2nc(CN3CC=C(c4ccccc4)CC3)[nH]c(=O)c2cc1OC | inactive |  |
| Clc1ccc2[nH]c3c(c2c1)CCNC3 |  | -18.6% [at 11.4 µM] (inactive) |
| Cc1cccc(C)c1-n1nnnc1C(c1cc2ccccc2o1)N1CCC(n2c(=O)[nH]c3ccccc32)CC1 (configuration not stated) | 8.91 µM (active) |  |
| CC(C)(C)n1nnnc1C(CCc1ccccc1)N1CCC(n2c(=O)[nH]c3ccccc32)CC1 (configuration not stated) | 20 µM (active) |  |
| CCCCCCC(=O)N/N=C/c1c(O)n(CCCC)c(=S)[nH]c1=O | 12.6 µM (active) |  |
| CC1CC(C)CC(C)C(O)C(C#N)=CC=CCC(C2CCCC2C(=O)O)OC(=O)CC(O)C(C)C1 (configuration not stated) | 0.316 µM (active) |  |
| c1ccc2sc(N3CCNCC3)nc2c1 | inactive |  |
| CC(=O)O[C@H]1[C@H]2O[C@]23[C@@H]2CC[C@]4(O)C[C@@H](O)CC[C@]4(C)C2CC[C@]3(C)[C@H]1c1ccc(=O)oc1 (some centres not stated) |  | -18.3% [at 11.4 µM] (inactive) |
| COc1ccc(CC2NCC(O)C2OC(C)=O)cc1 (configuration not stated) | 0.316 µM (active) |  |
| C[C@@H]1O[C@@H](O[C@@H]2C=C3CC[C@@H]4C(CC[C@]5(C)[C@@H](c6ccc(=O)oc6)CC[C@]45O)[C@@]3(C)CC2)[C@H](O)[C@H](O)[C@H]1O (some centres not stated) | inactive |  |
| CSCCC(c1nnnn1-c1c(C)cccc1C)N1CCC2(CC1)C(=O)NCN2c1ccccc1 (configuration not stated) | 28.2 µM (active) |  |
| COc1ccc(CC2C(=O)NC(C)C(=O)N(C)C3C(=O)N(C)C(Cc4ccc(O)c(c4)Oc4ccc(cc4)C3O)C(=O)NC(C)C(=O)NC(C)C(=O)N2C)cc1 (configuration not stated) | 0.891 µM (active) |  |
| C=CCCC[C@@H]1OC(=O)CNC(=O)C([C@@H](C)CC)NC(=O)[C@@H]2CCCN2C(=O)C([C@@H](C)CC)OC(=O)[C@H](Cc2ccccc2)N(C)C(=O)[C@H](C(C)C)NC(=O)C1(C)C (some centres not stated) | 3.98 µM (active) |  |
| C[C@]12CC[C@H](O)C[C@H]1CC[C@@H]1C2CC[C@]2(C)[C@@H](C3=CC(=O)OC3)[C@@H](O)C[C@]12O (some centres not stated) |  | -13.9% [at 11.4 µM] (inactive) |
| C[C@H]1CCC[C@H](O)CCCCCc2cc(O)cc(O)c2C(=O)O1 |  | 13.6% [at 11.4 µM] (inactive) |
| COc1cccc2c1cc([N+](=O)[O-])c1c(C(=O)O)cc3c(c12)OCO3 | inactive |  |
| C[C@]12CCC3C(CCC4=CC(O)CC[C@@]43/C=N/O)C1(O)CCC2C1=CC(=O)OC1 (some centres not stated) | inactive |  |
| CC1OC(OC2C(O)CC(OC3C(O)CC(OC4CCC5(C)C(CCC6C5CCC5(C)C(C7=CC(=O)OC7)C(O)CC65O)C4)OC3C)OC2C)CC(O)C1O (configuration not stated) | inactive |  |

| SMILES | Potency | activity change, negative = inhibition |
| --- | --- | --- |
| CCCCN=C[C@]12CCC(O)CC1(O)CCC1[C@@H]2CC[C@]2(C)[C@H](C3C=CC(=O)O3)CCC12O (some centres not stated) | inactive |  |
| N#Cc1cn(C2OC(CO)C(O)C2O)c2ncnc(N)c12 (configuration not stated) |  | -77.3% [at 11.4 µM] (inactive) |
| C[C@H]1CCC[C@@H](O)CCC/C=C/c2cc(O)cc(O)c2C(=O)O1 |  | -23.1% [at 11.4 µM] (inactive) |
| CC12CCC3C(CCC4(O)CC(O)CCC34C=NO)C1(O)CCC2C1=COC(=O)C1 (configuration not stated) | inactive |  |
| CCC1CN2CCc3cc(OC)c(OC)cc3C2CC1CC1NCCc2c1[nH]c1ccc(O)cc21 (configuration not stated) | 0.0891 µM (active) |  |
| COC1C(O)C(C)OC(OC2CCC3(C)C(CCC4C3C(O)CC3(C)C(C5=CC(=O)OC5)CCC43O)C2)C1O (configuration not stated) | inactive |  |
| C[C@H]1[C@@H](OS(=O)(=O)O)C[C@@H]2C[C@H]([C@@H](O)c3cc(=O)[nH]c(=O)[nH]3)NC3=NC[C@H]1N32 | 14.1 µM (active) |  |
| COc1cccc(C(c2nnnn2-c2ccc3c(c2)OCCO3)N2CCC(n3c(=O)[nH]c4ccccc43)CC2)c1OC (configuration not stated) | 3.16 µM (active) |  |
| CCC(C)(O)C(=O)OC1C(=O)OC2CC3C(C)=CC(=O)C(O)C3(C)C3C4(O)OCC23C1C(C)C4O (configuration not stated) | 0.316 µM (active) |  |
| CCCCCCC(=O)N/N=C/c1c(O)n(CCc2ccccc2)c(=O)[nH]c1=O | 6.31 µM (active) |  |
| CCCCCOc1ccc(C)cc1CN(CCCl)CCCl | 15.8 µM (active) |  |
| CC12CCC(O)CC1CCC1C2CCC2(C)C(C3=CC(=O)OC3)CCC12O (configuration not stated) | inactive |  |
| COc1ccc(CCNCc2ccc(F)cc2)cc1OC |  | -5.47% [at 11.4 µM] (inactive) |
| Cc1ccc(N2C(=O)NC(=O)/C(=C/C=C/c3ccco3)C2=O)cc1 |  | 82.1% [at 11.4 µM] (inactive) |
| C[C@H]1C[C@@H](C)C(=O)[C@@H]([C@H](O)CC2CC(=O)NC(=O)C2)C1 | 0.282 µM (active) |  |
| CCC(C)OC(=O)c1c(N)n(Cc2cccs2)c2nc3ccccc3nc12 (configuration not stated) | 17.8 µM (active) |  |
| COc1ccc(N=Cc2c(O)n(-c3ccc(C)cc3)c(=O)[nH]c2=O)cc1 | inactive |  |
| CC[C@@]1(O)C(=O)OCc2c1cc1n(c2=O)Cc2cc3c(NC(=O)CN)cccc3nc2-1 | 0.0562 µM (active) |  |
| COc1ccc2c(c1)C(c1ccc(N(CCCl)CCCl)cc1)=NCC2 | 22.4 µM (active) |  |
| CNC(=O)Nc1ccc(C(=O)N/N=C\C23CC[C@@H](O)CC2(O)CC[C@@H]2[C@@H]3CCC3(C)C(C4=CC(=O)OC4)CCC23O)cc1 (some centres not stated) | inactive |  |
| CCOC(=O)c1c(N)n(CCN2CCCCC2)c2nc3ccccc3nc12 | inactive |  |

| SMILES | Potency | activity change, negative = inhibition |
| --- | --- | --- |
| CCn1c(O)c(/C=N/NC(=O)c2ccccc2)c(=O)n(CC)c1=S | inactive |  |
| COC(=O)c1nc(-c2ccc3c(n2)C(=O)C(N)=C(OC)C3=O)c(N)c(-c2ccc(OC)c(OC)c2O)c1C | 14.1 µM (active) |  |
| CC(C)CCn1c(N)c(C(=O)NCc2cccs2)c2nc3ccccc3nc21 | 14.1 µM (active) |  |
| COC1C(O)C(C)OC(OC2C(Oc3cccc4c(O)c5c(=O)oc6ccc(C)c7c(=O)oc(c34)c5c67)OC(C)C(O)C2O)C1O (configuration not stated) |  | -15.7% [at 11.4 µM] (inactive) |
| NC(Cc1ccc(F)cc1)c1csc(Nc2ccccn2)n1 (configuration not stated) | inactive |  |
| O=[N+]([O-])c1ccc(C(c2ccc([N+](=O)[O-])cc2)c2ccc([N+](=O)[O-])cc2)cc1 | 17.8 µM (active) |  |
| Cc1ccc(-c2nc(N(C)C3CCN(C)CC3)c3ccccc3n2)cc1 | 17.8 µM (active) |  |
| CC(=O)OC1CC2(O)C3CCC4CC(O)CCC4(C)C3CCC2(C)C1C1=CC(=O)OC1 (configuration not stated) | inactive |  |
| C[C@@H]1C[C@@H]([C@H](O)CC2CC(=O)NC(=O)C2)C(=O)[C@@H](C)C1 | 2.82 µM (active) |  |
| CCCCC(=O)N/N=C/c1c(O)n(CCC2=CCCCC2)c(=O)[nH]c1=O | 10 µM (active) |  |
| O=C1NC2C(=CC(O)C(O)C2O)c2cc3c(cc21)OCO3 (configuration not stated) | 0.251 µM (active) |  |
| C1=NCCc2c1[nH]c1ccccc21 |  | 110% [at 11.4 µM] (inactive) |
| COc1cc2c(cc1OC)C1C(=O)c3ccc4c(c3OC1CO2)CC(C(C)C)O4 (configuration not stated) | 0.794 µM (active) |  |
| COc1ccc(C[C@H]2NC[C@H](O)[C@H]2OC(C)=O)cc1 | 0.0631 µM (active) |  |
| CCC1(OC(=O)CN)C(=O)OCc2c1cc1n(c2=O)Cc2cc3ccccc3nc2-1 (configuration not stated) |  | -43.6% [at 11.4 µM] (inactive) |
| Cc1c2ccncc2c(C)c2c1[nH]c1ccccc12 | 5.01 µM (active) |  |
| CCOC(=O)[C@]12Cc3ccsc3[C@H]1N(Cc1ccccc1)C(=O)c1ccccc12 | 3.16 µM (active) |  |
| O=C(CSC1c2ccccc2-c2ccccc21)N/N=C/c1ccccc1O | 3.16 µM (active) |  |
| CC12CCC(O)CC1CCC1C2CCC2(C)C(C3=CC(=O)OC3)C(O)CC12O (configuration not stated) | inactive |  |
| CC(=O)OC1(C)CC(C)C(=O)C(C(O)CC2CC(=O)NC(=O)C2)C1 (configuration not stated) | 0.126 µM (active) |  |
